# Measurements reported in PubChem BioAssay AID624330 (Southern Research Specialized Biocontainment Screening …, 2012).
# Screen size: about 340,000 compounds; about 2,100 (0.62%) were called active. Only a sample is shown. Potency and affinity values are given separately. Values without a mark were called inactive.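 How the source made its calls: active means first-screen hits whose inhibition reached a set limit at any dose in the follow-up dose series; inconclusive means inhibition above the set first-screen limit but never retested; inactive means the rest.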
# Molecular target: Rac GTPase-activating protein 1 (Homo sapiens) (UniProt Q9H0H5)
# Sequence (Q9H0H5 whole entry, looked up): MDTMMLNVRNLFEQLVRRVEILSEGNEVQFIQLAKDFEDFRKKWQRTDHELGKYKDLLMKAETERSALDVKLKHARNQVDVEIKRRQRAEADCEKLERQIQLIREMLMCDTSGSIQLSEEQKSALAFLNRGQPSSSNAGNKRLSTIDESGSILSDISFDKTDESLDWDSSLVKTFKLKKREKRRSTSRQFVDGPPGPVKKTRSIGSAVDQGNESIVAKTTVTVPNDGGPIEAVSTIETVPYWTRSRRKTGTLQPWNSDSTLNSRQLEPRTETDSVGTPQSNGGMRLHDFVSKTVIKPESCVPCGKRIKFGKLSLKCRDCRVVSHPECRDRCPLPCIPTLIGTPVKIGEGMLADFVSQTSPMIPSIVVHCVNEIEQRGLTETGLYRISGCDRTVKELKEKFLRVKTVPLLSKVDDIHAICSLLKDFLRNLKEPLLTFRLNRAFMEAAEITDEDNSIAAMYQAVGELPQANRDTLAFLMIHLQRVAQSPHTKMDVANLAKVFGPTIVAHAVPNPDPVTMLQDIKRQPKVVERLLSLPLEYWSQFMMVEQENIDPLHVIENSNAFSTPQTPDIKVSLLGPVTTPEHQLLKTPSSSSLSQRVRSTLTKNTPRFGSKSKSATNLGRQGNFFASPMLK
# Assay: MgcRacGAP GTPase-activating activity inhibitors, confirmation, biochemical, ADP Hunter fluorescence, primary and confirmatory (AID 624330);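 further: fluorescence reports GDP produced by GAP-driven GTP hydrolysis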
# Details: MgcRacGAP-stimulated Rac1 GTP hydrolysis, at 30 µM, hits give high values, GST-tagged Rac1 F28L mutant substrate
row,SMILES,inhibition [%]
1,Cc1ccccc1C(=O)OCC(=O)Nc1cccc(S(=O)(=O)N2CCCCC2)c1,11.7
2,CN(C)S(=O)(=O)c1ccc(Cl)c(NC(=O)COc2ccccc2[N+](=O)[O-])c1,6.09
3,CCN(CC1CCCO1)C(=O)c1cc(COc2ccc(OC)cc2Cl)on1 (centres undefined),-11.4
4,C[C@H](CO)N1C[C@H](C)[C@@H](CN(C)C(=O)Nc2ccccc2)Oc2c(NS(=O)(=O)c3ccc(F)cc3)cccc2C1=O,3.18
5,Cc1ccc(OCC(=O)Nc2ccc3oc(=O)ccc3c2)cc1,4.26
6,O=C(Cc1ccsc1)N1CCN(S(=O)(=O)c2cccc(F)c2)CC1,-3.87
7,CC1Cc2ccccc2N1C(=O)CN1CCCCC1 (centres undefined),2.91
8,CCN1CCN(CC(=O)N2c3ccccc3CC2C)CC1 (centres undefined),22.6
9,CN(Cc1cccc(F)c1)C(=O)C1CC(=O)N(c2ccc3c(c2)OCCO3)C1 (centres undefined),4.27
10,Cc1c(Cl)ccc(S(=O)(=O)N2CCN=C2c2ccccc2)c1Cl,4.68
11,Cc1cc(Cl)cc2sc(NC(=O)c3ccco3)nc12,5.28
12,Cc1cc(Cl)cc2sc(NC(=O)C3CC3)nc12,5.72
13,C/C(O)=C\c1nc2ccccc2oc1=O,18.1
14,CCS(=O)(=O)CCSc1nc2ccccc2o1,-5.63
15,CCCCCN1C(C)=CC(=C(C#N)C#N)C=C1C,9.16
16,Cc1cccc2sc(N(CCN(C)C)C(=O)c3ccc4ccccc4c3)nc12,5.08
17,O=c1[nH]cc(S(=O)(=O)N2CCN(c3ccc(F)cc3)CC2)c(=O)[nH]1,2.66
18,Cc1cc(C(=O)Nc2nccs2)c2cc(F)ccc2n1,4.04
19,Cc1ccc(S(=O)(=O)N2CCOCC2)cc1NC(=O)CNCc1ccccc1Cl,8.04
20,O=C(COC(=O)c1ccco1)Nc1cccc(S(=O)(=O)N2CCCCC2)c1,0.12
21,Cc1ccc(S(=O)(=O)N2CCOCC2)cc1C(=O)NCc1cccnc1,5.2
22,O=C(Nc1cccc(S(=O)(=O)N2CCCCC2)c1)c1ccco1,-7.5
23,Cc1ccc(S(=O)(=O)N2CCCCC2)cc1NC(=O)c1ccco1,15.5
24,O=C(CNCc1ccco1)Nc1cc(S(=O)(=O)N2CCOCC2)ccc1N1CCCC1,24.8

row,SMILES,inhibition [%]
1,COc1ccc(CNC(N)=O)cc1OC,5.81
2,CN(C)S(=O)(=O)c1ccc(NC(=O)CN2C(=O)NC3(CCCC3)C2=O)cc1,4.79
3,CCCN(C(=O)c1c(CC)noc1C)c1c(N)n(Cc2ccccc2)c(=O)[nH]c1=O,7.17
4,CC1(NC(=O)N2CCCCC2)CCS(=O)(=O)C1 (centres undefined),6.45
5,O=C1CC(c2ccc(F)cc2)CC(O)=C1C=NCCN1CCNCC1 (centres undefined),10.7
6,COc1ccc(-c2csc3ncnc(N4CCN(c5ccccc5OC)CC4)c23)cc1,8.39
7,O=C(OCC(=O)N1CCN(C(=O)c2ccco2)CC1)c1ccc(Cl)nc1,2.2
8,COCCNC(=O)c1ccc(N2CC3CC(C2)c2cccc(=O)n2C3)c(NC(=O)c2cc(OC)cc(OC)c2)c1 (centres undefined),10.3
9,COc1ccc(CNC(=O)C2CCC(=O)N(CC3CCCCC3)C2)cc1 (centres undefined),8.55
10,O=C(NN1C(=O)c2ccccc2NC1c1ccc([N+](=O)[O-])o1)c1ccc(Br)cc1 (centres undefined),5.26
11,O=C(Cn1c(NCCO)nc2ccccc21)NCCc1ccccc1,0.41
12,Nc1nnc(SCC(=O)N2CCN(c3ccccc3)CC2)s1,2.87
13,Cc1nc(Cc2ccccc2)sc1CC#N,-3.31
14,CC(C)CC(NC(=O)C(Cc1ccc(OCc2ccccc2)cc1)NC(=O)OC(C)(C)C)C(N)=O (centres undefined),10.6
15,Cc1csc(NC(=O)CSc2nc(C)cs2)n1,3.74
16,COc1ccc(CC(=O)Nc2nc(C)cs2)cc1,12
17,COc1ccc(-n2nnnc2SCC(=O)N2CCN(C(=O)c3ccco3)CC2)cc1OC,7.68
18,CCCCNC(=O)CSc1nc2ccccc2n1S(=O)(=O)c1ccc(Br)cc1,2.01
19,Cc1n[nH]c(=O)n(N=Cc2cccs2)c1=O,7.77
20,Nc1nnnn1/N=C/c1cccc(O)c1,5.38
21,O=[N+]([O-])c1ccccc1/C=N/n1c(C(F)(F)F)n[nH]c1=S,16.4
22,Cc1cc(C)n(/N=C/c2cccc(O)c2)c(=O)c1C(N)=O,10.6
23,Cc1ccsc1/C=N/n1c(-c2cc(-c3ccccc3)n[nH]2)n[nH]c1=S,11.8
24,O=[N+]([O-])c1ccccc1/C=N/n1c(-c2ccccc2)n[nH]c1=S,16.3

row,SMILES,inhibition [%]
1,Cc1ccc(-c2n[nH]c(=S)n2/N=C/c2sccc2C)cc1,5.68
2,S=c1[nH]nc(-c2cc(-c3ccccc3)n[nH]2)n1/N=C/c1cccs1,16.3
3,C#CCOCCOCCOCCNc1nc(N2CCN(C(=O)[C@H](CCCCN)n3cc(CN)nn3)CC2)nc(N2CCN(C(=O)[C@H](CCCN=C(N)N)n3cc(C(N)[C@H](C)CC)nn3)CC2)n1 (some centres undefined),7.55
4,C/C(=N/OC(=O)c1ccccc1Br)c1ccc(C)cc1,6.4
5,O=C(CN1CCCCCC1)Nc1cc([N+](=O)[O-])ccc1Cl,5.34
6,Cc1cnc(NC(=O)c2cccc(S(=O)(=O)N3CCOCC3)c2)s1,1.86
7,O=C(CCCOc1ccc(Cl)cc1Cl)N/N=C/c1ccc(Cl)cc1,10.9
8,O=C1CC2(CCN(C(=O)c3ccccc3[N+](=O)[O-])CC2)Oc2ccccc21,-0.23
9,CCOC(=O)c1ccc(N2C(=O)[C@@H](c3ccccc3)[C@H]2c2ccccc2)cc1,-2.09
10,S=c1[nH]nc(-c2ccccn2)n1/N=C/c1ccc(Br)s1,18.4
11,S=c1[nH]nc(-c2cc(-c3ccccc3)n[nH]2)n1/N=C/c1ccc(Br)s1,20.5
12,CCCOc1cccc(/C=N/NC(=O)c2csc(C)c2C)c1,4.91
13,CCOC(=O)N1CCN(CCc2ccccc2)CC1,7.1
14,CC(C)[C@H](NC(=O)c1ccc(Cl)cc1)C(=O)Nc1cccc(S(=O)(=O)N2CCOCC2)c1,12.2
15,CCOc1cc(/C=C2/C(=O)ON=C2C)cc(Br)c1O,29.1
16,O=C1ON=C(c2ccccc2)/C1=C/c1ccccc1,5.86
17,COc1ccc(/C=C2\C(=O)ON=C2c2ccccc2)cc1OC,16.1
18,O=C1ON=C(c2ccccc2)/C1=C/c1ccc(O)cc1,27.7
19,CCOc1cc(/C=C2\C(=O)ON=C2c2ccccc2)ccc1OC,24.3
20,COc1ccc(/C=C2/C(=O)ON=C2c2ccccc2)cc1OC,15.4
21,CN(C)c1cccc(NC(=O)CCc2ccccc2)c1,2.65
22,C[C@H](CO)N1C[C@H](C)[C@H](CN(C)C(=O)CCC(F)(F)F)OCc2cnnn2CCCC1=O,6.43
23,C=CCSc1nnc(-c2ccncc2)n1-c1ccc(OCC)cc1,6.74
24,CC1CCN(S(=O)(=O)c2ccc(C(=O)NCc3cccnc3)cc2)CC1,-0.6

row,SMILES,inhibition [%]
1,C/C(CC(=O)Nc1cccc2c1CCCC2)=N\NC(=O)c1ccccc1N,5.83
2,CC(C)(C)CC(=O)Nc1nnc(SCC(=O)NC2CCCC2)s1,4.93
3,CC(C)OC(=O)c1c(NC(=O)c2cnn3c2NC(c2ccccc2)CC3C(F)(F)F)sc2c1CCCC2 (centres undefined),10.2
4,Cc1ccccc1C(=O)Nc1c2c(nc3ccccc13)CCCC2,10.8
5,O=C(Nc1c2c(nc3ccccc13)CCCC2)c1ccccc1Cl,2.57
6,CCCCCC(=O)Nc1c2c(nc3ccccc13)CCC2,8.1
7,O=C(CCCCCl)Nc1c2c(nc3ccccc13)CCC2,0.44
8,CCN1CCN(c2ccc(NC(=O)c3ccc(OC)c(S(=O)(=O)N4CCCC4)c3)cc2)CC1,4.33
9,CC(C)N1CCN(Cc2coc3ccccc3c2=O)CC1CCO (centres undefined),10.3
10,O=C(CSc1nc(=O)n2ccccc2n1)NCCc1ccccc1,4.62
11,NC(=O)CC(NC(=O)c1cccc(Br)c1)c1ccc(N2CCN(c3ccccn3)CC2)c([N+](=O)[O-])c1 (centres undefined),5.09
12,COc1ccccc1/C=C/C(=O)c1cc(Br)ccc1OC(=O)c1ccco1,8.54
13,CC(C)CC(O)(CC(C)C)C(=O)NNc1ccccc1,11.2
14,CCOC(=O)c1nc(Nc2ccc(C)cc2)c2ccccc2n1,4.57
15,CCOC(=O)c1nc(Nc2ccccc2)c2ccccc2n1,-2.22
16,CCN(CC(=O)Nc1ccccc1OC)C(=O)COc1ccc(C#N)cc1,2.59
17,COc1ccc(CN(C)CC(=O)Nc2ccccc2C(F)(F)F)c(OC)c1,24.5
18,COc1ccccc1CN(C)CC(=O)Nc1ccc(Cl)cc1C(F)(F)F,18.9
19,COc1ccc(CCN=C(N)NS(=O)(=O)c2ccc(F)cc2)cc1OC,7.56
20,CCC(=O)NC(=S)Nc1ccc(NC(=O)c2cccnc2)cc1,-1.6
21,Cc1cc2ccccc2n2c(SCC(=O)NCc3cccs3)nnc12,-2.11
22,C[C@H](CO)N1C[C@H](C)[C@@H](CN(C)S(=O)(=O)c2cccc(C#N)c2)OCc2cn(nn2)CCCC1=O,13.9
